# Laboratory results reported in the supplement of paper PMC7411054.
# Structures can show the parent of a compound that is named as a salt.
# Assays:
# Details in all cases: treatment time: 24 h
# HepG2-CANX-COX4 [1] = experiment: lowest phenotypically active concentration; higher = less potent
# Summary of the method: (§1)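 Fifteen reporter lines derived from A549, HepG2 and WPMY1 cells by gene editing, carrying BFP for segmentation plus GFP and RFP/FusionRed markers, were exposed to 0.3, 1, 3 or 9 µM for 24 h in four wells each and imaged live. Live-cell features from each well were normalised to solvent control wells. A well set counted as deviating when ≥3 of 4 wells lay beyond the 95th percentile of control Euclidean distances, and as reproducible when the median replicate Pearson correlation exceeded the 95th percentile of non-replicates. Phenotypic activity was assigned only when both criteria were met.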
# WPMY1-ACTB-RAB5A [2] = experiment: as above
# Summary of the method: as §1
# WPMY1-GM130-SQSTM1 [3] = experiment: as above
# Summary of the method: as §1
# A549-ACTB-RAB5A = experiment: phenotypically active (imaging signature differs from DMSO and reproducible) at any of 0.3-9 uM (binary (1 = active, 0 = inactive)); higher = active
# Summary of the method: as §1
# A549-CANX-COX4 = experiment: as above
# Summary of the method: as §1
# A549-GM130-SQSTM1 [4] = experiment: as above
# Summary of the method: as §1
# A549-TP53BP1-CLTA = experiment: as above
# Summary of the method: as §1
# A549-TUBA1B-RELA = experiment: as above
# Summary of the method: as §1
# HepG2-ACTB-RAB5A = experiment: as above
# Summary of the method: as §1
# HepG2-CANX-COX4 [5] = experiment: as above
# Summary of the method: as §1
# HepG2-GM130-SQSTM1 [6] = experiment: as above
# Summary of the method: as §1
# HepG2-TP53BP1-CLTA = experiment: as above
# Summary of the method: as §1
# HepG2-TUBA1B-RELA = experiment: as above
# Summary of the method: as §1
# WPMY1-ACTB-RAB5A [7] = experiment: as above
# Summary of the method: as §1
# WPMY1-CANX-COX4 = experiment: as above
# Summary of the method: as §1
# WPMY1-GM130-SQSTM1 [8] = experiment: as above
# Summary of the method: as §1
# WPMY1-TP53BP1-CLTA = experiment: as above
# Summary of the method: as §1
# WPMY1-TUBA1B-RELA = experiment: as above
# Summary of the method: as §1
# HepG2-GM130-SQSTM1 [9] = experiment: lowest phenotypically active concentration; higher = less potent
# Summary of the method: as §1
# A549-GM130-SQSTM1 [10] = experiment: as above
# Summary of the method: as §1
SMILES,lowest phenotypically active concentration (HepG2-CANX-COX4 [1]) [µM],lowest phenotypically active concentration (WPMY1-ACTB-RAB5A [2]) [µM],lowest phenotypically active concentration (WPMY1-GM130-SQSTM1 [3]) [µM],phenotypically active (A549-ACTB-RAB5A),phenotypically active (A549-CANX-COX4),phenotypically active (A549-GM130-SQSTM1 [4]),phenotypically active (A549-TP53BP1-CLTA),phenotypically active (A549-TUBA1B-RELA),phenotypically active (HepG2-ACTB-RAB5A),phenotypically active (HepG2-CANX-COX4 [5]),phenotypically active (HepG2-GM130-SQSTM1 [6]),phenotypically active (HepG2-TP53BP1-CLTA),phenotypically active (HepG2-TUBA1B-RELA),phenotypically active (WPMY1-ACTB-RAB5A [7]),phenotypically active (WPMY1-CANX-COX4),phenotypically active (WPMY1-GM130-SQSTM1 [8]),phenotypically active (WPMY1-TP53BP1-CLTA),phenotypically active (WPMY1-TUBA1B-RELA),lowest phenotypically active concentration (HepG2-GM130-SQSTM1 [9]) [µM],lowest phenotypically active concentration (A549-GM130-SQSTM1 [10]) [µM]
Cc1cccc(-c2n[nH]cc2-c2ccc(F)c(-c3cnn(CCO)c3)c2)n1,9,9,9,1 (active),0 (inactive),0 (inactive),0 (inactive),0 (inactive),0 (inactive),1 (active),0 (inactive),1 (active),0 (inactive),1 (active),1 (active),1 (active),1 (active),1 (active),,
C[C@@H]1CCN(C(=O)CC#N)C[C@@H]1N(C)c1ncnc2[nH]ccc12,9,,,1 (active),0 (inactive),0 (inactive),0 (inactive),0 (inactive),0 (inactive),1 (active),1 (active),1 (active),0 (inactive),0 (inactive),0 (inactive),0 (inactive),0 (inactive),0 (inactive),9,
COc1ccc(CCc2nc3c(C)c(-c4c(C)noc4C)c(C)cc3n2CCN2CCOCC2)cc1,,,,0 (inactive),0 (inactive),1 (active),0 (inactive),0 (inactive),0 (inactive),0 (inactive),0 (inactive),0 (inactive),0 (inactive),0 (inactive),0 (inactive),0 (inactive),0 (inactive),0 (inactive),,9
Cn1cc(-c2ccc3nnc(Sc4ccc5ncccc5c4)n3n2)cn1,,,1,0 (inactive),1 (active),0 (inactive),1 (active),0 (inactive),1 (active),0 (inactive),0 (inactive),0 (inactive),0 (inactive),0 (inactive),0 (inactive),1 (active),0 (inactive),0 (inactive),,
C=C1CC[C@H](O)C/C1=C\C=C1\CCC[C@]2(C)[C@@H]([C@H](C)/C=C/[C@H](C)C(C)C)CC[C@@H]12 [Calciferol],,,,0 (inactive),0 (inactive),1 (active),0 (inactive),0 (inactive),0 (inactive),0 (inactive),0 (inactive),0 (inactive),0 (inactive),0 (inactive),0 (inactive),0 (inactive),0 (inactive),0 (inactive),,9
Cc1cccc(CN2CCN(C(c3ccccc3)c3ccc(Cl)cc3)CC2)c1 (configuration not stated) [Meclizine dihydrochloride],,,,1 (active),0 (inactive),0 (inactive),0 (inactive),0 (inactive),0 (inactive),0 (inactive),0 (inactive),0 (inactive),1 (active),0 (inactive),0 (inactive),0 (inactive),0 (inactive),0 (inactive),,
CC[C@H](Nc1ncnc2[nH]cnc12)c1nc2cccc(F)c2c(=O)n1-c1ccccc1 [idelalisib],,9,,1 (active),0 (inactive),0 (inactive),0 (inactive),0 (inactive),0 (inactive),0 (inactive),0 (inactive),0 (inactive),0 (inactive),1 (active),0 (inactive),0 (inactive),0 (inactive),0 (inactive),,
Cc1cccc(C)c1OCC(C)N (configuration not stated) [mexiletine],,,≤ 0.3,0 (inactive),1 (active),0 (inactive),1 (active),0 (inactive),1 (active),0 (inactive),0 (inactive),0 (inactive),0 (inactive),0 (inactive),0 (inactive),1 (active),0 (inactive),0 (inactive),,
O=c1c(-c2ccc(O)cc2)coc2cc(O)cc(O)c12 [Genistein],,9,,0 (inactive),0 (inactive),1 (active),1 (active),1 (active),0 (inactive),0 (inactive),0 (inactive),0 (inactive),0 (inactive),1 (active),1 (active),0 (inactive),1 (active),1 (active),,9
Cn1c(=O)c2nc[nH]c2n(C)c1=O [theophylline],,,,0 (inactive),0 (inactive),1 (active),0 (inactive),0 (inactive),0 (inactive),0 (inactive),0 (inactive),0 (inactive),0 (inactive),0 (inactive),0 (inactive),0 (inactive),0 (inactive),0 (inactive),,9
COc1cc(C)c(/C=C/C(C)=C/C=C/C(C)=C/C(=O)O)c(C)c1C [acitretin],,,9,1 (active),0 (inactive),0 (inactive),0 (inactive),0 (inactive),0 (inactive),0 (inactive),0 (inactive),0 (inactive),0 (inactive),0 (inactive),1 (active),1 (active),0 (inactive),0 (inactive),,
O=C1NCCCc2c1oc1ccc(O)cc21,9,9,9,1 (active),0 (inactive),0 (inactive),0 (inactive),0 (inactive),0 (inactive),1 (active),0 (inactive),0 (inactive),1 (active),1 (active),0 (inactive),1 (active),0 (inactive),1 (active),,
